HT1080 IDH1KD tx – qHTS for induction of synthetic lethality in tumor cells producing 2HG: qHTS for the HT-1080-IDH1KD cell line | HT-1080 IDH1 knockdown viability, ATP luminescence, 48 h | hit rate 2% among 360,000 | Potency, µM (titrated, usually from 46.1 µM), for inactives: at the top dose activity, negative = toxicity, most hits filed as cytotoxic;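 further: 0% = DMSO wells and -100% = cell-free medium wells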
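In this qHTS, HT-1080 cells depleted of IDH1 are exposed for 48 h at 37 °C to compound titrations. Toxicity is scored from CellTiter-Glo luminescence, with DMSO as full viability and medium alone as none.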
KB-3-1 tox – qHTS assay for MDR1-selective chemotherapeutics: Primary screen using the parental adenocarcinoma cell KB-3-1 | AID 1347075, 2019 | Potency, µM (series often up to 46.1 µM), usual class: cytotoxic | KB-3-1 viability, CellTiter-Glo ATP luminescence, 72 h | hit rate 1.4% among 400,000; further: on the % scale 0 is the no-effect control and ±100 the full control effect; nearly all actives have a fitted effect of over 60% in size
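Cytotoxicity in the drug-sensitive parental line KB-3-1 was scored as loss of CellTiter-Glo luminescence following 72 h incubation with compound. Values come from curve fitting of normalized concentration-response data.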
HT1080-NT tox – qHTS for induction of synthetic lethality in tumor cells producing 2HG: qHTS for the HT-1080-NT fibrosarcoma cell line | HT-1080-NT fibrosarcoma viability, CellTiter-Glo ATP luminescence, 48 h | Potency, µM (series often up to 46.1 µM), for inactives: at the top dose activity, negative = less viability, most hits filed as cytotoxic | hit rate 1.6% among 360,000 | AID 686970, 2013;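 further: NT is the 2HG producing partner of a matched IDH1 knockdown line; 0% = DMSO-treated cells and -100% = media-only wells without cells; nearly all actives have a fitted effect of over 55% in size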
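A 48-hour cytotoxicity screen used HT-1080-NT cells plated 2 hours before compound delivery. ATP-based CellTiter-Glo luminescence measured viability, normalized to DMSO and no-cell controls.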
KB-V1 cytotox – qHTS assay for MDR1-selective chemotherapeutics: Primary screen using the drug-selected MDR subline cells KB-V1 | KB-V1 MDR cells viability, CellTiter-Glo, 72 h | hit rate 3.4% among 400,000 | AID 1347076, 2019 | Potency, µM (top dose mostly 46.1 µM), most hits filed as cytotoxic; further: on the % scale 0 is the no-effect control and ±100 the full control effect; nearly all actives have a fitted effect of over 60% in size
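In this primary screen, KB-V1 cells overexpressing P-gp are incubated with library compounds (lowest to highest concentration) for 72 h at 37 degrees C before a luminescent ATP viability read.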
SW480 rereplic – A quantitative high throughput screen for small molecules that induce DNA re-replication in SW480 colon adenocarcinoma cells; AID 624297, 2012; SW480 DNA re-replication, Hoechst DNA content imaging, 48 h; Potency, µM (series often up to 46.1 µM), for the others: at the highest dose re-replication activation, hits mostly activators; hit rate 1.8% among 340,000; further: % of control where 0% means no effect; nearly all actives have a fitted effect of over 55% in size
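Quantitative HTS format with DMSO vehicle controls; 48 hr drug incubation at 37 C, then 40 min Hoechst staining and scanning imager measurement at 405 nm excitation.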
MCF10A rereplic – A quantitative high throughput screen for small molecules that induce DNA re-replication in MCF 10a normal breast cells. Potency, µM (titrated, usually from 46.1 µM), without a hit: at the highest dose activity, positive = re-replication, actives largely listed as activators. hit rate 2.9% among 350,000. AID 624296, 2012. MCF 10A DNA re-replication, Hoechst nuclear intensity, 48 h; further: % of control where 0% means no effect; nearly all actives have a fitted effect of over 50% in size
Starred values were filed as active, the others as inactive; i = inactive; u = inconclusive; x = not tested or not shown. The list is not random: actives were taken first. Their share in the collection is about 8%. The call rests on the fitted dose curve; in most records, active means well fitted curve in the direction sought with a large enough effect; inconclusive means small, poorly fitted or top-dose-only effect, or another doubt; inactive means no such curve, though single readings can be large; an effect the other way counts as inactive or inconclusive. Potency means the concentration at half of the fitted maximal effect.

SMILES | HT1080 IDH1KD tx | KB-3-1 tox | HT1080-NT tox | KB-V1 cytotox | SW480 rereplic | MCF10A rereplic
Cc1ccc(C(=O)/C=C\C(=O)c2ccc(C)cc2)cc1 | u | i | -1% | i | u | u
Cc1cc2nc(/C=C/c3cccnc3)[nH]c2cc1C | 0.58µM* | 1.2µM* | 0.52µM* | 0.26µM* | u | u
Clc1ccccc1CSc1nncn1NC/C=C/c1ccccc1 | -10% | i | -2% | 21µM* | -1% | 10%
CCOc1ccccc1N(CC)C(=O)c1cc2c(=O)n(CC)c3ccccc3c2s1 | x | u | x | 21µM* | x | x
CC1=C(C(=O)Nc2cccnc2)C(c2ccc(F)cc2)n2nc(SCc3ccccc3)nc2N1 (stereo not drawn) | x | i | x | u | x | x
Cc1ccc(C(=O)N2CCN(c3ccc(C(F)(F)F)cn3)CC2)o1 | 5% | u | -1% | 21µM* | -4% | 0%
CC1(C(=O)Nc2cnc3ccccc3c2)CCN1C(=O)c1ccccc1CCc1ccccc1 (stereo not drawn) | u | u | u | 18µM* | x | x
O=C(CSc1nc2ccccc2nc1N1CCCCC1)N1CCN(c2ccccc2)CC1 | -7% | u | -18% | 21µM* | 1% | 4.1µM*
c1ccc(CCNc2ncnc3scc(C4COc5ccccc5O4)c23)cc1 (stereo not drawn) | -30% | u | -26% | 13µM* | 5% | u
CC(=O)Nc1ccc(N=c2cc([N+](=O)[O-])cc(Cl)n2O)cc1 | u | u | -2% | u | 23µM* | u
COC(=O)c1ccc(NC(=O)c2cc(=O)c3ccc(C)cc3o2)cc1 | x | i | x | i | x | x
CCOC(=O)C1CCCN(C(=O)C2c3ccccc3Oc3ccccc32)C1 (stereo not drawn) | 1% | i | 6% | 12µM* | -4% | 11%
Cc1nc(Cc2nnc(SC(C)C(=O)N3c4ccccc4NC(=O)C3(C)C)o2)cs1 (stereo not drawn) | 6% | i | 12% | i | 2% | 0%
CCN(Cc1ccccc1)S(=O)(=O)c1nc2nc(C)c(C)c(C)n2n1 | 1% | i | 0% | 18µM* | -17% | 0%
CC(C)C1Cc2c(sc3[nH]c(=S)n(Cc4ccccc4)c(=O)c23)CO1 (stereo not drawn) | u | 21µM* | u | u | u | u
CCCSc1nc2sc3c(c2c(=O)n1-c1ccccc1)CCC(C)C3 (stereo not drawn) | x | i | x | i | x | x
Cc1ccc(NC(=O)c2ccc(-n3cccn3)c([N+](=O)[O-])c2)cc1 | -1% | i | -4% | 23µM* | -11% | 1%
Clc1ccc(OCCCNCc2ccccc2)c(Br)c1 | u | i | u | 21µM* | u | u
Cc1ccc(O)c(-c2cc(-c3ccccc3F)[nH]n2)c1 | 21µM* | u | 23µM* | i | 12% | u
COc1ccccc1NC(=O)C(C)OC(=O)C(C)SCC(=O)Nc1ccc(C)cc1 (stereo not drawn) | 0% | i | -6% | i | 0% | 0%
N#CC(C#N)=C(Nc1ccc(F)cc1)SCc1cccc(F)c1 | u | 16µM* | u | u | -32% | 23µM*
CCCOc1cccc(C2c3c(oc4ccc(F)cc4c3=O)C(=O)N2c2nc(C)c(C(C)=O)s2)c1 (stereo not drawn) | x | i | x | i | x | x
CCOC(=O)c1c(NC(=O)CSc2nnnn2-c2ccc3c(c2)OCCO3)sc(C)c1C | 20% | i | 0% | u | 30% | 18µM*
S=c1sc2c(Cl)ncnc2n1-c1ccccc1 | u | u | 21µM* | u | u | 2.1µM*
CCCCn1c(SCC(=O)Nc2nnc(CC)s2)nc2c1c(=O)n(C)c(=O)n2C | 2.8µM* | i | u | 21µM* | 14% | 1%
SMILES | HT1080 IDH1KD tx | KB-3-1 tox | HT1080-NT tox | KB-V1 cytotox | SW480 rereplic | MCF10A rereplic
CCC(C)N1C(=O)c2ccccc2C1C(=O)NC1CCCCCC1 (stereo not drawn) | 9% | i | -3% | 18µM* | -4% | 3%
N#CCSc1n[nH]c2nc3c(c(=O)n12)C1(CCCC1)Cc1ccccc1-3 | -16% | i | -5% | i | -3% | 10µM*
COc1ccc2oc(=O)c(C(=O)Nc3ccccc3O)cc2c1 | -1% | i | 1% | i | -2% | 3%
Cc1ccc(OC(=O)CSc2nnc(CNC(=O)c3ccccc3)o2)cc1 | x | i | x | u | x | x
CC(=O)Nc1ccc(C(=O)N2CCCCC2c2cc(C(=O)Nc3cccc4c3CCCC4)no2)cc1 (stereo not drawn) | 5.8µM* | u | 16µM* | u | x | x
Cc1ccc(N2C(=O)C3C4C=CC(CNC(=S)Nc5ccc(Cl)cc5)(O4)C3C2=O)cc1 (stereo not drawn) | -17% | u | -2% | 8.2µM* | 28% | u
O=C(Cc1ccccc1)Nc1nnc(SCC(=O)NC2CCCC2)s1 | -17% | i | -10% | i | -3% | -1%
O=C(NC1CC1)C1=C[C@@H](c2csc3ccccc23)C[C@@H](OCCCCO)O1 | 8% | i | 3% | i | 1% | 5%
COc1ccc(CN2CCN(C(=O)C3CCC(CNS(=O)(=O)c4ccc(C)cc4)CC3)CC2)c(OC)c1OC (stereo not drawn) | -2% | i | -11% | u | 4% | 15%
CCNC1CCC(Nc2ccnc3cc(Cl)ccc23)CC1 (stereo not drawn) | u | u | -1% | u | u | 13%
Cc1cc(Br)ccc1OCCOCCN1CCCC1 | -5% | i | -14% | i | 1% | 1%
COc1ccc(CCNC(=O)c2ccc3c(Cl)c4c(nc3c2)CCCC4)cc1OC | x | i | x | i | x | x
Cc1cc(C)nc(NS(=O)(=O)c2ccc(N=NN(C)C)cc2)n1 | 2% | i | 0% | i | -3% | -2%
Cc1ccc2c(c1)[C@H]1[C@H](CO2)[C@H](c2ccccc2)[C@]2(C)C(=O)Nc3cc(Cl)ccc3C(=O)N12 | u | u | u | u | u | 9.2µM*
O=C1c2cccc3c(Cl)ccc(c23)C(=O)N1O | -16% | i | 7.9µM* | i | 2% | 13%

Source: PubChem (National Center for Advancing Translational Sciences (NCATS))
